Pf Dd2 inh: Plasmodium falciparum Dd2 growth inhibition | P. falciparum Dd2 growth, SYBR Green, 72 h | Potency, µM (highest dose often 28.9 µM), hits mostly inhibitors | hit rate 4.3% among 120,000 | AID 1347417; active means well fitted inhibition curve with a large enough effect; further: nearly all actives have a fitted effect of over 65% in size
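Infected erythrocytes (Dd2, 0.3% parasitemia, 2.5% hematocrit final) are added to compound in RPMI-1640/Albumax II medium, grown 72 h at 37C in low oxygen, then lysed with saponin/Triton-X containing SYBR Green and read by fluorescence.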
Of the large screens only hits and unclear results are named; the others gave an inactive call. Many of the other results were omitted from the sample, so hits are more common in it than they were.

COc1ccc(CNC(=O)C[C@@H]2CCNC[C@@H]2Cc2cc(-c3ccc(C(C)(C)C)cc3)on2)cc1	none
O=C(CCC1N=C2c3ccccc3N=C(SCc3ccc(F)cc3)N2C1=O)N1CCN(c2ccccc2)CC1 (stereo unspecified)	Pf Dd2 inh 12.6µM
O=C(Cc1ccc(F)cc1)N1CCN(c2nc3ncccc3o2)CC1	none
COc1ccc(C)cc1NC(=O)c1oc2ccc(S(=O)(=O)N3CCOCC3)cc2c1C	none
Cc1nc2n(c1C(=O)NCC1CC1)CCC(Nc1ccc(F)cc1)C2 (stereo unspecified)	none
Cc1cccc(NC(=O)COc2ccc3oc4c(c3c2)CCCC4)c1	none
COc1ccccc1-n1c(/C=C/c2c(C)n(C)c3ccccc23)nc2ccccc2c1=O	Pf Dd2 inh 4µM
O=C1NC2(CCN(C(=O)CCc3cccnc3)CC2)CC1c1ccccc1 (stereo unspecified)	none
O[C@@H]1CC(CNCc2ccc(F)cc2)(COc2ccc(C(F)(F)F)cn2)C[C@@H]1O (stereo partly specified)	Pf Dd2 inh 3.98µM
Clc1ccc(-c2noc3ncnc(N4CCCCC4)c23)cc1	none
COCCCNC(=O)c1cnn(-c2ccc(F)cc2F)c1C1CCNCC1	none
Cc1ccc(-n2ncc(C(=O)NCCCN3CCCCC3)c2C2CCN(C(=O)OC(C)(C)C)CC2)c(C)c1	Pf Dd2 inh 8.9µM
CC(C)c1ccc(NC(=O)CSC2=Nc3ccccc3C3=NC(CCC(=O)NC4CCCCC4)C(=O)N23)cc1 (stereo unspecified)	none
Cc1ccc(Cn2c(C3CCN(C(=O)c4cccc(F)c4)CC3)n[nH]c2=O)cc1	none
O=C(c1ccc2c(c1)N(Cc1ccccc1F)C(=O)c1ccccc1S2=O)N1CCN(c2ccccc2)CC1 (stereo unspecified)	none
O=C(NCCc1ccccc1)[C@@H]1COCC(=O)N1Cc1ccc(F)cc1	none
c1cncc(Nc2cc3c(cn2)CN(Cc2ccsc2)CCN3)c1	Pf Dd2 inh 8.9µM
CCCNc1ncc(CN2CCC(Cc3nn(C)c(=O)n3CC)CC2)cn1	none
Cc1cccc(C(C(=O)NCc2cc(-c3cccc(F)c3)no2)N(C)C)c1 (stereo unspecified)	none
COc1ccc(OC)c2nc(-c3cccc(Cl)c3)c(CN3CC(O)C3)cc12	none
C1=CCC(c2nc(C3CCOCC3)nn2-c2cccnc2)C1	none
COCCN1CCCN(C(=O)C2CCC2)c2ccccc21	none
O=C(NC1CC1)c1ccccc1OC1CN(Cc2ccc(F)cc2F)C1	none
O=C(NC1CC1)c1ccc(Cn2c(SCc3ccccc3F)nc3cccnc32)cc1	none
Cc1cc(C(=O)N2CCC3(CCC(=O)N(CCCn4ccnc4)C3)CC2)c(C)o1	none
COc1ccc(O[C@H]2COCCN(C(=O)c3ccc(OC)cc3)C2)cc1	none
O=C(O)C[C@@H]1CCN(C(=O)c2cccs2)C[C@@H]1CCN1CCN(c2cccc(C(F)(F)F)c2)CC1	none
COc1ccc(CCNC(=O)CSC2=Nc3ccccc3C3=NC(CCC(=O)NCc4ccccc4)C(=O)N23)cc1OC (stereo unspecified)	none
O=C(NCCc1ccccc1)c1ccc(Cn2c(SCc3ccc(F)cc3)nc3cccnc32)cc1	none
Cc1noc([C@@H]2CC(F)(F)CN2C(=O)c2ccoc2C)n1	none
CC(=O)NC1(C)CCN(Cc2cnc(-c3cccc(C(F)(F)F)c3)s2)CC1	none
Cn1cnnc1CC1CCN(C(=O)c2cccs2)CC1	none
CCN(CC)c1cc2c(cc1F)c(=O)c(S(=O)(=O)c1ccc(OC)cc1)cn2Cc1ccccc1	Pf Dd2 inh 13µM
CCOc1ccc(/C=C/c2nc3ccccc3n2S(=O)(=O)c2ccc(Br)cc2)cc1	Pf Dd2 inh 11µM
COC(=O)c1ccccc1NC(=O)Cn1c(=O)nc(-c2ccccc2)c2cc(Cl)ccc21	none
O=C1NCC2(CCN(Cc3ccc(F)cc3)CC2)Oc2ccccc21	none
COc1cccc(-c2noc(-c3ccc(NCCCSC)nc3)n2)c1OC	none
O=C(NCC1CC1)c1cccc(OC2CN(C3CCOCC3)C2)c1	none
CCOc1ccc(-c2ccc(NS(=O)(=O)c3ccc(C)cc3)cc2)nn1	Pf Dd2 inh 10µM
COc1ccc(Cl)cc1C(=O)N1C[C@@H](F)C[C@H]1C(=O)N1CCCCC1	none
Fc1ccc(OCC2CCCN(c3ccc(Cn4ccnc4)cn3)C2)cc1 (stereo unspecified)	Pf Dd2 inh 11µM
COc1ccccc1-c1ccnc(N[C@H]2CO[C@H]3[C@@H]2OC[C@@H]3NS(C)(=O)=O)n1	Pf Dd2 inh 14µM
CC(=O)Nc1cccc(-c2cc(C3=CCOCC3)c3cncn3c2)c1	none
CC(=O)N1CCn2c(nn(-c3ccc(F)cc3)c2=O)C1	none
COc1ccc(-c2onc(C)c2C(=O)NCCc2ccc(F)cc2)cc1	none
COc1ccc(CNC(=O)N2CCC(c3noc(-c4ccccc4)n3)C2)cc1 (stereo unspecified)	none
O=C(NC1CCCC1)N1CCc2nnc(C3CC3)n2CC1	none
COc1ccc(NC(=O)c2c(NC(=O)COc3ccc(Cl)cc3)sc3c2CCCCC3)cc1	Pf Dd2 inh 3.16µM
